About 8,600 (12%) of roughly 69,000 compounds showed an effect of 50% or more. For the sample, strong results were picked, then their nearest neighbours and some compounds at random.

The test concerns Plasmodium berghei. Kind of test: Screen against P. berghei liver stage (PbLuc), transformed with Luciferase, at 10uM. In kind it is functional, HepG2. Particulars: tested at 10 uM.
`CN1CCN(CCOc2ccc(NC(=O)c3ccc[nH]3)cc2)CC1`: the INHIBITION is listed as -23.5%. In the case of `COc1ccc(-c2nc(CN3CCCS3(=O)=O)co2)cc1`, the INHIBITION is -91.4%. Then `CC(NCC(=O)NCC(=O)Nc1ccc(F)cc1)c1cccs1` (centres undefined), with 0.734%; and `CC(C)N(C)Cc1cncc2c1CCN(C1CCOCC1)C2`, with 25.6%. In the case of `CCn1cc(CN2CCCN(C(=O)C3(C#N)CCCCC3)CC2)cn1` it was 45.2%; in that of `CN(Cc1cccnc1)C[C@H]1OC[C@@H]2CCN(c3ncccn3)C[C@@H]21`, 14%; in that of `Cc1ccn(CCC(=O)NCc2ccco2)n1`, 26%. Regarding `CCCc1nc(N2CCCN3CCC[C@H]3C2)c2cnn(C)c2n1`, the INHIBITION is listed as 27.7%.

As for `CCCOc1ccc(CNc2cncc(-n3cccn3)n2)cc1`, the INHIBITION is 82.6%.

For the compound `COCC(=O)N1C[C@@H](O)[C@H](N2CCN(c3ccccc3)CC2)C1`, the INHIBITION stood at 12.39%. Consider `O=C(O)CNC(=O)Cc1csc(-c2ccccc2F)n1`, for which the INHIBITION is 32.8%. Then `Cn1c2c(c(=O)n1C)CN(S(=O)(=O)c1cccs1)CCC2`, with 18.7%. In the case of `c1cc(-c2n[nH]cc2-c2ccnc(N3CCCC3)n2)ccn1` it was 33.7%; in that of `Fc1cccc(-c2nnn3c2COC(CNCc2cccs2)C3)c1` (centres undefined), 1.9%.

As for `CCN1CCN(C(=O)c2cccn2Cc2ccccc2)CC1`, the INHIBITION is on record as -4.94%. As to `CCc1nc(C)sc1CN1C[C@@H](C)[C@@](C)(O)C1`, the INHIBITION was 14.9%. As to `Cc1ccc2c(n1)N(CC(C)C)CCN(S(C)(=O)=O)C2`, the INHIBITION came to 67.2%. In the case of `CC(=O)N(Cc1ccc(NCc2cnn(C(C)(C)C)c2)cc1)C(C)C` it was 38.5%; in that of `Cc1cc(NC(=O)CN2CCc3cnc(C(C)C)nc3C2)on1`, -0.113%. In the case of `CN1CCC(n2nc(Cc3cccc(Cl)c3)nc2Cn2cnnn2)CC1` it was 15.7%; in that of `COc1ccc(C(=O)NCC(c2cccn2C)N2CCCC2)c(OC)c1` (centres undefined), -11.1%; in that of `Cc1nc(C)n(C2CCCN(C(=O)c3ccc4[nH]nnc4c3)C2)n1` (centres undefined), 21.9%. `O=C(C1CCOC1)N1C[C@H]2CN(Cc3ccccn3)C[C@H]2C1` (some centres undefined): the INHIBITION is reported as 33.5%. As to `Cc1nc(CN2CC[C@@H]3[C@@H](CCC(=O)N3CCc3c[nH]cn3)C2)co1`, the INHIBITION worked out at 44.8%. Then `Cc1nnc([C@@]23CCO[C@@H]2CCN(S(=O)(=O)c2cccnc2)C3)o1`, with -1.36%. Then `CC(C)Nc1nc2c(c(NC3CC3)n1)CCN(Cc1nccn1C)CC2`, with 60.3%; and `CN1CCC2(CC1)CN(C(=O)c1cccnc1)c1ccc(Cl)cc12`, with 26.7%. Then `c1cnc2[nH]nc(C3CCN(Cc4ccsc4)CC3)c2c1`, with 22%; and `Cc1cccc(N2CC[C@@H]3CN(Cc4csc(C)n4)CCO[C@@H]3C2)n1`, with 66.5%; and `NC(=O)Nc1cccc(C(=O)N(Cc2ccc(F)cc2)C2CC2)c1`, with 13.5%.

In the case of `O=C(CCc1ccsc1)N1CCCCC1Cn1cccn1` (centres undefined), the INHIBITION is recorded as -23.9%. Then `CS(=O)(=O)NCC1CCCN(C(=O)COCc2ccccc2)C1` (centres undefined), with 32.6%; and `Cc1nn(C)c(N2CCOCC2)c1CNC1CCC(O)CC1` (centres undefined), with 9.14%; and `COc1ccc(CC(=O)N2CCCC2c2nc(C)c(C)c(O)n2)cc1` (centres undefined), with 46%. Then `CCn1nnc2c1C(COCCN(C)C)CN(S(C)(=O)=O)C2` (centres undefined), with 43.8%.

As to `CCc1ccccc1Nc1noc2c1CN(C(=O)c1ccn(C)n1)CC2`, the INHIBITION was -3.35%. In the case of `CCCN1CCCC(O)(c2nc(C)c(COc3ccccc3)s2)CC1` (centres undefined) it was 27.6%.

With `O=C(CCCc1cccs1)N1CCC(N2CCNC2=O)CC1`, the INHIBITION is listed as 70.8%.

As to `O=C(Cc1ccc2c(c1)CCCC2)N[C@@H]1CC[C@@H](n2ccnc2)[C@@H]1O`, the INHIBITION is on record as 64.9%. In the case of `CC(C)Oc1ncccc1CNC(=O)N1CCC1` it was 54.4%. In the case of `Cc1nc(C2CCCN2C(=O)c2ccc(N(C)C)nn2)no1` (centres undefined) it was -16.98%; in that of `Cc1cccc(CN2CCC3(CCCN(C(=O)c4ccsc4)C3)C2=O)n1` (centres undefined), 12.6%. Then `CC(C)(C)c1ccn(C2(C(=O)O)CCN(c3ccnc(N)n3)CC2)n1`, with 34.5%.

Regarding `CC(=O)N1CCn2c(COCc3csc(C)n3)cnc2C1C` (centres undefined), the INHIBITION is -14.8%. In the case of `CC(C)NC(=O)C(NC(=O)N1CCN(c2ccc(Cl)cc2)CC1)C(C)C` (centres undefined) it was -9.39%; in that of `Cc1cccc(C)c1OCCCN1CCC(n2cncn2)CC1`, -49.5%.

For the compound `NC(=O)c1cnc(NC2CC2)nc1CCNC(=O)CC1CCCC1`, the INHIBITION was 31.3%. In the case of `COc1ccc(OC)c2c(C)cc(N(C)CCO)nc12` it was 0.897%; in that of `Cc1cnn(CC2CN(CC(=O)Nc3cccnc3)CCO2)c1` (centres undefined), 67.5%; in that of `CCOC(=O)c1cnn(C2CCN(C(=O)CCC(C)C)CC2)c1N`, 38.3%. On to `c1ccc(-c2cnc(CNC3CCCN(c4cccnn4)C3)o2)cc1` (centres undefined), for which the INHIBITION is given as 51.2%. Take `CNC(=O)c1sccc1N(C)S(=O)(=O)c1ccc(Cl)cc1`: the INHIBITION was found to be 84.7%. In the case of `Cc1cc2c(cc1C)OC1(C=C2)CCN(CC(=O)N2CCOCC2)CC1` it was 19.5%; in that of `CN1CC[C@H](c2nnc(Cc3c[nH]c4ccccc34)o2)C1`, 24.9%.

Source of the values: ChEMBL document CHEMBL4513216, “Probing the Open Global Health Chemical Diversity Library for Multistage-Active Starting Points for Next-Generation Antimalarials” (ACS Infect Dis, 2020).
